What all share (parameters): scale not given: direction of the effect not stated beside the values
Test [1] has as its target Protein translocase subunit SecA (Escherichia coli (strain K12)) (UniProt P10408). Nature of the test: Assay to Identify E. coli SecA ATPase Inhibitors. Type of test: functional. Conditions: 30 µM.
Test [2] concerns the target T1, Ubiquitin-activating enzyme e1, putative (Leishmania donovani (strain BPK282A1)) (UniProt E9BSI1).
T1 sequence (whole entry): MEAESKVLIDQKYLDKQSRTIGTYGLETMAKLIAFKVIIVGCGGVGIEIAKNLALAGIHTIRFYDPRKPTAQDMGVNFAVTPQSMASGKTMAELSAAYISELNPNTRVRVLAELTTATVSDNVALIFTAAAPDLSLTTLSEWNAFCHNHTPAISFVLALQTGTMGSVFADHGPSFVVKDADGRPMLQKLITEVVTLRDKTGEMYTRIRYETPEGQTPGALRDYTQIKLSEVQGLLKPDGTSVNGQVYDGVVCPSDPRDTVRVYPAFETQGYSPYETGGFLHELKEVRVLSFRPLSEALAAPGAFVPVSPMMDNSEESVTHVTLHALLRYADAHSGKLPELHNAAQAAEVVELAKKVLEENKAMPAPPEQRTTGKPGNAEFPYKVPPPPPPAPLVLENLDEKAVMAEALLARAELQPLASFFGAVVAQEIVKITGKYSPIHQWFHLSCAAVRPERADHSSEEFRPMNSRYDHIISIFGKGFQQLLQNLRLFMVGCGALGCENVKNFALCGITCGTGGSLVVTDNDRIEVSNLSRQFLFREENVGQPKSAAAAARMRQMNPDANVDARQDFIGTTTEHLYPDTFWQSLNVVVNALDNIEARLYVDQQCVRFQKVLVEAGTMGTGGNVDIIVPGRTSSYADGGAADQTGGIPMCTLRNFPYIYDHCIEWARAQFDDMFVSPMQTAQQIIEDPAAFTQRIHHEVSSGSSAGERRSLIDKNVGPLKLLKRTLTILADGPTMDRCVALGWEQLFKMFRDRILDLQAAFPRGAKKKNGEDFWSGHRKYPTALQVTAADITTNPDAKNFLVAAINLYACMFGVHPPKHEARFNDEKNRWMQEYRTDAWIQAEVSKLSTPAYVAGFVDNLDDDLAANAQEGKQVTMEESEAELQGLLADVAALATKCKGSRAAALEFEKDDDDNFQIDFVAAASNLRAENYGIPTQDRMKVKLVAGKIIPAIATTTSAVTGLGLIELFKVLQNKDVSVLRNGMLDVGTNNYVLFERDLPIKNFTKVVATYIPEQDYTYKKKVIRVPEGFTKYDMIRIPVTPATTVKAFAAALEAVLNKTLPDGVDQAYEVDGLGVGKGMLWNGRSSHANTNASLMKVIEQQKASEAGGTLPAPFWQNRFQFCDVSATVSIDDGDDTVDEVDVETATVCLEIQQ
The test is described as follows: Leishmania donovani Ubiquitin Activating Enzyme (LdE1). Type of test: functional. The conditions noted are these: 30 µM.

Test [3] deals with AMP-activated protein kinase, AMPK (Homo sapiens) (UniProt P54646+O43741+P54619+Q9UGJ0+Q9Y478+Q13131+Q9UGI9). Nature of the test: AMP-dependent Kinase enzyme assay. An in vitro enzyme assay that detects ADP turnover that is directly proportional to AMPK activity. This uses naive AMPK that is activated during the assay with MK-8722. The conditions noted are these: 30 µM. Type of test: functional.

Test [4] concerns the target Sialic acid-binding Ig-like lectin 9 (Homo sapiens) (UniProt Q9Y336). Nature of the test: Hs-Siglec9 ALPHAscreen SOP 20170721. The conditions noted are these: 10 µM. For orientation: Bead proximity is the source of the signal in Alpha formats.
Another test relates to Trypanosoma cruzi. Nature of the test: Trypanosoma cruzi phosphomannomutase and mannose-1-phosphate guanylyltransferase assay. Type of test: functional. The conditions noted are these: 10 µM.
The target of test [5] is T2, Arginase-2, mitochondrial (Homo sapiens) (UniProt P78540).
T2 sequence (whole entry): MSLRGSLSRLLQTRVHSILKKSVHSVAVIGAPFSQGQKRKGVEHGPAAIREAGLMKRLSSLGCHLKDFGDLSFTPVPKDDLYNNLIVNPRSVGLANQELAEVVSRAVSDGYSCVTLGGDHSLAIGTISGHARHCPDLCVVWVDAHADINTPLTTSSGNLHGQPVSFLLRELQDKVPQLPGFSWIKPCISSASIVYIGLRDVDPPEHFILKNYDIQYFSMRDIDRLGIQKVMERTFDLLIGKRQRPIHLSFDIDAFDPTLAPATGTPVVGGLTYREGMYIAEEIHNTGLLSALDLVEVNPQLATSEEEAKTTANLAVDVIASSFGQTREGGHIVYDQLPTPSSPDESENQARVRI
Nature of the test: in vitro enzyme assay to detect the production of urea directly proportional to the activity of Arginase II. Further: in the data most compounds retested in dose-response had high values. Type of test: functional. The conditions noted are these: 33.3 µM.

In test [6] the target is T3, Proteasome subunit beta (Trypanosoma cruzi) (UniProt O96673).
T3 sequence (whole entry): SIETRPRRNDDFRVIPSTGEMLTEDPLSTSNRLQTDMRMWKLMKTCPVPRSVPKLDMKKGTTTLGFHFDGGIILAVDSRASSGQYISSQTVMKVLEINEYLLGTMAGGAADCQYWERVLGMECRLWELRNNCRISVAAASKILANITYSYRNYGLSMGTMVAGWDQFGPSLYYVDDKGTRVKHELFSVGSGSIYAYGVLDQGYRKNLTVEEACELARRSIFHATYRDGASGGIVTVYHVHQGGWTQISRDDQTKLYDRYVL
Nature of the test: Trypanosoma cruzi proteasome chymotrypsin-like activity (TcProtChymo) assay. Further: in the data most compounds retested in dose-response had high values. Type of test: functional. The conditions noted are these: 9.37 µM.

The species named for another test is Homo sapiens. Nature of the test: To identify inhibition of the IFN signalling (Jak-Stat) pathway via expression of an eGFP reporter gene under the control of an IFN-stimulated response element (ISRE) containing MxA promoter. Type of test: functional. Conditions: 30 µM.
Test [7] deals with T4, Tyrosyl-tRNA synthetase, putative (Trypanosoma cruzi (strain CL Brener)) (UniProt Q4DSP6).
T4 sequence (whole entry): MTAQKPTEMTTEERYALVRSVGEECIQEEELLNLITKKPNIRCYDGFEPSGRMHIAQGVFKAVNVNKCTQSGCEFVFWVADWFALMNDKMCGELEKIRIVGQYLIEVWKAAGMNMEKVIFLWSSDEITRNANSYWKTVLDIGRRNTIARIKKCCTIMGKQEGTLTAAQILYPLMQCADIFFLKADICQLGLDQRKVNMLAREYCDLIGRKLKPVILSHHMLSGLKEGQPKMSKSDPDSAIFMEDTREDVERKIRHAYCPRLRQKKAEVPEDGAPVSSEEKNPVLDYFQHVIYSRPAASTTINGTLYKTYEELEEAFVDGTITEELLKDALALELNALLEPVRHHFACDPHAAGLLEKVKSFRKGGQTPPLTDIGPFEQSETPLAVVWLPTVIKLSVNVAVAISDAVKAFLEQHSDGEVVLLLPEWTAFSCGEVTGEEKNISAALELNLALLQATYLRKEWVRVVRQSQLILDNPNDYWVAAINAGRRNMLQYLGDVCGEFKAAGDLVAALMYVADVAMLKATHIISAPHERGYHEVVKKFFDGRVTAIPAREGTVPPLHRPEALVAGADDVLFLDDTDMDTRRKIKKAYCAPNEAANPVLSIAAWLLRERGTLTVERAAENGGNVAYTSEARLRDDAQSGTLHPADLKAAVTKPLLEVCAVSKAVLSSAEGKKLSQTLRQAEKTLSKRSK
The test is described as follows: Trypanosoma cruzi tyrosyl tRNA synthetase (TcYRS) _High Tyrosine SOP. Further: in the data most compounds retested in dose-response had high values. Type of test: functional. The conditions noted are these: 30 µM.

Test [8] concerns the target T4, Tyrosyl-tRNA synthetase, putative (Trypanosoma cruzi (strain CL Brener)). The test is described as follows: Trypanosoma cruzi tyrosyl tRNA synthetase (TcYRS) SOP. Type of test: functional. Conditions: 30 µM.
Test [9] concerns the target Chromo domain-containing protein 1 (Saccharomyces cerevisiae (strain ATCC 204508 / S288c) (Baker's yeast)) (UniProt P32657). Nature of the test: ScCHD-1 Enzyme Inhibition Assay. Further: in the data most compounds retested in dose-response had high values. Type of test: functional. Conditions: 30 µM.

The structures appear in SMILES notation. For some of these results: Potency and affinity values are given separately.

Chain of Chromo domain-containing protein 1 (Saccharomyces cerevisiae (strain ATCC 204508 / S288c) (Baker's yeast)) (P32657 whole entry, the tested form may be a part): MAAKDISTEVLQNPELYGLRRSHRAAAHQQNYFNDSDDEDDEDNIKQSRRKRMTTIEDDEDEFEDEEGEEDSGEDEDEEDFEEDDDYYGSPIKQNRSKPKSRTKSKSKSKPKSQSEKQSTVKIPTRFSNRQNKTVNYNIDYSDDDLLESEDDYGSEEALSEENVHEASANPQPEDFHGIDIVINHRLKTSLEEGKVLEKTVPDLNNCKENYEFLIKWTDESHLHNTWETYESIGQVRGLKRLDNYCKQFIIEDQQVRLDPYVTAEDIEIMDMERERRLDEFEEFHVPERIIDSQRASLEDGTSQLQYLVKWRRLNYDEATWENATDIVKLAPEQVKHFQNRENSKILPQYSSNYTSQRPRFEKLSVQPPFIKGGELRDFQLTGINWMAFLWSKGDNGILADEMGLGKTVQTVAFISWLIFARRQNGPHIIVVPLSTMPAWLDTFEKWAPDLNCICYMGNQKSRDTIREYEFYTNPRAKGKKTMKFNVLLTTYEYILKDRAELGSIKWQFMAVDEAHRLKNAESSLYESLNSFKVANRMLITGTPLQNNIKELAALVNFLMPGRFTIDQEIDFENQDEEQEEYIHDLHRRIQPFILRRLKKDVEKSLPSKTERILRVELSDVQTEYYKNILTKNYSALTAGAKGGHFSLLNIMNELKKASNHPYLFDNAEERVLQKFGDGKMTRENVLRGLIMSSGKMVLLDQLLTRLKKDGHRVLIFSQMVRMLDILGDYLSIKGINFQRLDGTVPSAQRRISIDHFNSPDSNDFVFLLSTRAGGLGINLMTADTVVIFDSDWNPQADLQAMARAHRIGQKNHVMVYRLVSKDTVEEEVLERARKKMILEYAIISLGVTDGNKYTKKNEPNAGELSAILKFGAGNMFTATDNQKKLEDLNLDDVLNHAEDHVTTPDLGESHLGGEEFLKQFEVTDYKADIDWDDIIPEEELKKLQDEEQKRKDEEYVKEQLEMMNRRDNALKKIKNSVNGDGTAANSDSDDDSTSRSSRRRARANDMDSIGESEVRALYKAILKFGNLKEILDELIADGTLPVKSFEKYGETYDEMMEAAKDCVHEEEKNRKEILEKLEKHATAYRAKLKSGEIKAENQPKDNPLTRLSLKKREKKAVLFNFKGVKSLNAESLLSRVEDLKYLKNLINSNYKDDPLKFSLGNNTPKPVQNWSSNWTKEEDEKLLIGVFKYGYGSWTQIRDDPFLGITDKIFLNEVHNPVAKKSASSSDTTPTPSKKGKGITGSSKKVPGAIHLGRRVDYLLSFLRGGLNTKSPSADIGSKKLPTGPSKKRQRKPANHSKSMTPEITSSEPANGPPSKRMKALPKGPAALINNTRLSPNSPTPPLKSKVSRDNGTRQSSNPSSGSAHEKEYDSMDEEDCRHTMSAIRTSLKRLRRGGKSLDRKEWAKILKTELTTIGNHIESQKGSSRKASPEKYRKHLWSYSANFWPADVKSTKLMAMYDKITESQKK
Chain of Sialic acid-binding Ig-like lectin 9 (Homo sapiens) (Q9Y336 whole entry): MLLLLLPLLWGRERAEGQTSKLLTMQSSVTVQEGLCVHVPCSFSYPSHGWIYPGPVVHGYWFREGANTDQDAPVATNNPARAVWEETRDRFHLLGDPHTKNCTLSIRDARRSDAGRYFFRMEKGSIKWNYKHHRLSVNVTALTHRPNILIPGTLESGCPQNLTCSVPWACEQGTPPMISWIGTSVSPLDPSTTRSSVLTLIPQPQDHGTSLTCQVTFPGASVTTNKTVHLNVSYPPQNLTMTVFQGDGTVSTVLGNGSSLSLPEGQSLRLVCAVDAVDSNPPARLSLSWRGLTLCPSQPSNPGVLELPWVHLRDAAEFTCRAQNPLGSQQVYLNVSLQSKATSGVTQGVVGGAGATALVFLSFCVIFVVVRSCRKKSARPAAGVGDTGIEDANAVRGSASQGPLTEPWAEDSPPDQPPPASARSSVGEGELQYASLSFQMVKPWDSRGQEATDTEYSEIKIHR
Chain of Protein translocase subunit SecA (Escherichia coli (strain K12)) (P10408 whole entry): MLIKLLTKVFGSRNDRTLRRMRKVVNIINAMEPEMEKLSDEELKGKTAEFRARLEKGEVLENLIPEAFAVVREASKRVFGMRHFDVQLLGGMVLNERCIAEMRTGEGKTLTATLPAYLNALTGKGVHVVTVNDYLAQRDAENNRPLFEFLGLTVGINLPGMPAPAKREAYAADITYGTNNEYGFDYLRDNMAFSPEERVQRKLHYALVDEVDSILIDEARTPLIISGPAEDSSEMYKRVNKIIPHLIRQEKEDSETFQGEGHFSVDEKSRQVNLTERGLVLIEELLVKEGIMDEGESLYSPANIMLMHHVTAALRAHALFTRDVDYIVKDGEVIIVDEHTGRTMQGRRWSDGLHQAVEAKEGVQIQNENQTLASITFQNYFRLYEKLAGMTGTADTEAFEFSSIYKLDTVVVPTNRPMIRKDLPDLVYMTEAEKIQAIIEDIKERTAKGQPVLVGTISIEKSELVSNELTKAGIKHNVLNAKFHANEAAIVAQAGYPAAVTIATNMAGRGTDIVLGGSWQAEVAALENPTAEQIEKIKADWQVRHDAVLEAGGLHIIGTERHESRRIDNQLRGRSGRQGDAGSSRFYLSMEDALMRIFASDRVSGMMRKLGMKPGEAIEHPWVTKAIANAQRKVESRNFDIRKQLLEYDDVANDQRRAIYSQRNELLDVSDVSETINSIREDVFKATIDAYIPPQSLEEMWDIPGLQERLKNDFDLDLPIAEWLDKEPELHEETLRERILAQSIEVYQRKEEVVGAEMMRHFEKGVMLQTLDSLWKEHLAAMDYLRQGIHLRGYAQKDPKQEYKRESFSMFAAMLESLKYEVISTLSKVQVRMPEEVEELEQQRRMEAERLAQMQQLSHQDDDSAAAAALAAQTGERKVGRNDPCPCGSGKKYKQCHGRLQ

As for `Cc1cnc(CNC(=O)NCc2cccnc2N(C)C)s1`, the Percent Effect is -3.06% in test [1]; -2.6% in test [2]; 1.02% in [3]; 13.8% in test [4]; -2.43% in the test on Trypanosoma cruzi; 2.85% in test [5]. The Percent Effect in test [6] is -5.07%; in the test filed under Homo sapiens, 5.66%; in [7] it was 0%; in [8], 7.32%; in test [9], 2.89%.
On to `Cn1cc(CN2CCc3nc(-c4ccccn4)nc(O)c3C2)cn1`, for which the Percent Effect is -7.26% in test [1]; 2.67% in test [2]; -8.66% in test [3]; 8.08% in [4]; 6.69% with Trypanosoma cruzi; -3.96% in test [5]. Further, the Percent Effect is -0.617% in test [6]; -0.651% in the test listed under Homo sapiens; 10.6% in test [7]; 29.5% in test [8]; -10.9% in test [9].
Consider `Cc1cc(N2CCCC2c2cnccn2)ncn1` (stereo unspecified), for which the Percent Effect is -2.62% in [1]; 6.76% in [2]; 8.11% in [3]; 0.00484% in test [4]; -2.37% in the test with Trypanosoma cruzi; 0.696% in test [5]. Further, the Percent Effect is 7.02% in test [6]; 5.1% in the test listed under Homo sapiens; 8.6% in test [7]; 14.3% in test [8]; -2.99% in test [9].
Take `O=C(c1ccco1)N1CCCC1C1CCN(Cc2ccccc2)CC1` (stereo unspecified): the Percent Effect in test [1] is -3.11%; in [2] it was 7.89%; in test [3], 6.52%; in [4], -0.267%; in the test on Trypanosoma cruzi, -2.24%; in test [5], 4.73%. Besides, the Percent Effect was 17.9% in [6]; 8.16% in the test filed under Homo sapiens; 6.38% in test [7]; 10.4% in test [8]; -2.37% in test [9].
Consider `CC(=O)Nc1ncc(S(=O)(=O)Nc2ccc(F)cc2F)s1`, for which the Percent Effect in [1] was -1.2%; in test [2], 9.33%; in test [3], -2.12%; in test [4], -4.17%; with Trypanosoma cruzi it was -6.68%; in [5], -5.11%. In addition, the Percent Effect in test [6] was 19%; in the test filed under Homo sapiens it was 12.9%; in test [7], 3.17%; in test [8] it was 10.3%; in [9], -9.04%.
With `CC(Cn1cccn1)NC(=O)N(C)Cc1ccc(Cl)s1` (stereo unspecified), the Percent Effect in [1] was -7.83%; in [2] it was 2.53%; in test [3], -3.14%; in test [4], 9.63%; with Trypanosoma cruzi it was 7.27%; in [5], -8.37%. The Percent Effect in test [6] was 0.409%; in the test listed under Homo sapiens it was 2.27%; in [7], -1.48%; in test [8], 3.8%; in test [9] it was -2.46%.
In the case of `CN(CC1COc2ccccc2O1)C(=O)NCCCn1ccnc1` (stereo unspecified), the Percent Effect is -1.25% in [1]; 0% in [2]; 12.1% in test [3]; -8.39% in test [4]; -4.7% with Trypanosoma cruzi; -3.06% in [5]. Besides, the Percent Effect in test [6] is -0.835%; in the test filed under Homo sapiens, 27.3%; in [7], -3.43%; in test [8] it was -7.32%; in test [9], 7.75%.
Consider `CC(Sc1nnnn1C1CCOCC1)C(=O)NC1CCCCC1` (stereo unspecified), for which the Percent Effect was -6.54% in [1]; 2.67% in test [2]; -2.78% in test [3]; 37.4% in [4]; 3.21% in the test with Trypanosoma cruzi; 3.65% in [5]. Moreover, the Percent Effect in test [6] was 13.8%; in the test filed under Homo sapiens, 24.9%; in test [7], 7.1%; in [8], 16.1%; in test [9], -4.98%.
Turning to `Cc1cc(-c2cnn(CCNC(=O)c3cccnc3)c2C2CC2)on1`, the Percent Effect in test [1] is -4.86%; in test [2] it was 4.05%; in test [3], 7.97%; in test [4], 2.6%; in the test on Trypanosoma cruzi, -0.395%; in test [5], -3.48%. The Percent Effect was -1.09% in test [6]; 7.9% in the test filed under Homo sapiens; 5.38% in [7]; 9.09% in test [8]; 1.21% in test [9].
`CCOc1ccccc1OC1CCN(C(=O)c2cc[nH]n2)CC1`: the Percent Effect in test [1] was -5.63%; in test [2] it was 13.2%; in test [3], 8.96%; in [4], -2.66%; with Trypanosoma cruzi it was -4.13%; in [5], 4.21%. In addition, the Percent Effect in test [6] was 12.4%; in the test filed under Homo sapiens it was 26.7%; in [7] it was 2.45%; in test [8], 7.32%; in test [9], -7.55%.
With `CCN1CCC(NC(=O)CN2CCCC2Cn2nc(C)cc2C)CC1` (stereo unspecified), the Percent Effect in [1] is -3.31%; in [2], 2.7%; in test [3], -2.56%; in test [4], 6.76%; in the test on Trypanosoma cruzi, -3.3%; in test [5], -5.61%. Further, the Percent Effect in [6] is -0.54%; in the test filed under Homo sapiens, 3.04%; in [7], 4.43%; in test [8], 1.24%; in [9], 0.399%.

The values above are taken from ChEMBL document CHEMBL3988442, “University of Dundee, Small-Polar-MMV Screening Library” (2021).
